# Inconclusive results are not listed. A call without a number means that no potency is given here. Calls of active or inactive are those of the source. Unless noted, calls come from the whole dose curve; as a rule, active = well fitted curve in the direction sought with a large enough effect in the repeat runs; inconclusive = weak or mixed curves; inactive = no such curve, though single readings can be large; an effect the other way counts as inactive or inconclusive.
# Legend:
# [1] = molecular target: Peroxisome proliferator-activated receptor gamma (Homo sapiens) (UniProt P37231); assay: qHTS assay to identify small molecule antagonists of the peroxisome proliferator-activated receptor gamma (PPARg) signaling pathway (AID 743191; calls by dose curve; note: nearly all actives have a fitted effect of over 30% in size; note: potency is the fitted concentration of half-maximal effect)
# Chain of Peroxisome proliferator-activated receptor gamma (Homo sapiens) (P37231 whole entry, looked up): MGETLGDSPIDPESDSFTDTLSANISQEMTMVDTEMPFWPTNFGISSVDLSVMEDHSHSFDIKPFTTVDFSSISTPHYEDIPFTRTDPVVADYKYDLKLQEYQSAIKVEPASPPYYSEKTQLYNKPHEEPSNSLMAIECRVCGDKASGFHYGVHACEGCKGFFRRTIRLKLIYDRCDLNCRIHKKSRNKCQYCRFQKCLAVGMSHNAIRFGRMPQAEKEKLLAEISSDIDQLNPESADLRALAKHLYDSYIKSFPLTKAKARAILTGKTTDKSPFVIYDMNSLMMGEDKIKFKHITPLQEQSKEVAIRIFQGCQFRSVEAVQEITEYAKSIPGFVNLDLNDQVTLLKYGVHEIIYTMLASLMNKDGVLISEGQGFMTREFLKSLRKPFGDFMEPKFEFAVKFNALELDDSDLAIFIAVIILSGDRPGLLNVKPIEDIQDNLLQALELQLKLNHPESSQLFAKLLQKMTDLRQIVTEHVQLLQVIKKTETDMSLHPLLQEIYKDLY
# How it was run: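 GeneBLAzer PPARg UAS-bla HEK293H cells, 5 h post-plating, exposed to compounds 17 h at 37C. LiveBLAzer B/G FRET substrate added for 1 h at room temperature; beta-lactamase reporter read by fluorescence intensity.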
# [2] = qHTS assay for small molecule agonists of the antioxidant response element (ARE) signaling pathway - cell viability counter screen (AID 743203; calls by dose curve; note: nearly all actives have a fitted effect of over 55% in size; note: potency is the fitted concentration of half-maximal effect)
# How it was run: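 HepG2 cells carrying ARE-driven beta-lactamase; 2,000 cells/well; 5 hrs plating; compound pinned from DMSO; 16 hrs 37C/5% CO2; CellTiter-Glo added; 30 min RT; luminescence.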
# [3] = qHTS assay for small molecule activators of the heat shock response signaling pathway - cell viability counter screen (AID 743209); note: nearly all actives have a fitted effect of over 50% in size
# How it was run: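 Luminescence from CellTiter-Glo, added after the beta-lactamase FRET read, gave the viability signal. Cells were HSE-bla HeLa treated with DMSO-dissolved compounds for 5 h at 37 C following overnight plating.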
# [4] = qHTS assay for small molecule activators of the heat shock response signaling pathway (AID 743210; active = well fitted activation curve with a large enough effect in the signal ratio in the repeat runs, with a control signal flat, not every such curve was filed as active; the % refers to the signal ratio;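 note: HeLa cells with beta-lactamase reporter driven by heat shock elements; series mostly up to about 63 µM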)
# How it was run: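 Quantitative high-throughput format using an engineered HeLa line in which heat shock response elements drive beta-lactamase; after 5 h with compound, cells received a B/G FRET substrate and fluorescence was read.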
# [5] = qHTS assay to identify small molecule agonists of the peroxisome proliferator-activated receptor delta (PPARd) signaling pathway - cell viability counter screen (AID 743211); note: nearly all actives have a fitted effect of over 55% in size
# How it was run: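 Viability was measured as CellTiter-Glo luminescence (30 min, room temperature) in the same wells as the beta-lactamase readout. GeneBLAzer PPARd UAS-bla HEK293H cells received compound after 5 h plating and were incubated 17 h at 37 C.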
# [6] = molecular target: Peroxisome proliferator-activated receptor delta (Homo sapiens) (UniProt Q03181); assay: qHTS assay to identify small molecule antagonists of the peroxisome proliferator-activated receptor delta (PPARd) signaling pathway (AID 743215; active = well fitted inhibition curve with a large enough effect in the signal ratio in the repeat runs, not every such curve was filed as active; the % refers to the signal ratio;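 note: cells stimulated with agonist L165041 at 300 nM final during compound exposure; series mostly up to about 62 µM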)
# Chain of Peroxisome proliferator-activated receptor delta (Homo sapiens) (Q03181 whole entry, looked up): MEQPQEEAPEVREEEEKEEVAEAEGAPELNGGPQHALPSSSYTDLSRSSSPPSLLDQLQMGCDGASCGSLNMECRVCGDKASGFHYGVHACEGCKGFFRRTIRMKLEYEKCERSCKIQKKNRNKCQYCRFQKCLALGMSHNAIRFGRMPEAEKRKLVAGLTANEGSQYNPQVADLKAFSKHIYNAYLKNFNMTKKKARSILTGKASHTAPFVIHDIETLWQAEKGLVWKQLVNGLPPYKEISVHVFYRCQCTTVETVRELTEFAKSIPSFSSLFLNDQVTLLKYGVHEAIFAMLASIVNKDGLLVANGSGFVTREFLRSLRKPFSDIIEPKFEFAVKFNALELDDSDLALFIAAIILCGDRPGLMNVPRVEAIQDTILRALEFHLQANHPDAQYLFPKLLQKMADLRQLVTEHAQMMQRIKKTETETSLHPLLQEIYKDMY
# How it was run: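 Read-out is beta-lactamase FRET fluorescence, measured 2 h after substrate addition at room temperature. Beforehand, UAS-bla HEK293H cells carrying the PPARd reporter were exposed to compounds with L165041 at 300 nM final for 17 h at 37 C.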
# [7] = molecular target: Bile acid receptor (Homo sapiens) (UniProt Q96RI1); assay: qHTS assay to identify small molecule agonists of the farnesoid-X-receptor (FXR) signaling pathway (AID 743220; active = well fitted activation curve with a large enough effect in the signal ratio in the repeat runs, not every such curve was filed as active; the % refers to the signal ratio)
# Chain of Bile acid receptor (Homo sapiens) (Q96RI1 whole entry, looked up): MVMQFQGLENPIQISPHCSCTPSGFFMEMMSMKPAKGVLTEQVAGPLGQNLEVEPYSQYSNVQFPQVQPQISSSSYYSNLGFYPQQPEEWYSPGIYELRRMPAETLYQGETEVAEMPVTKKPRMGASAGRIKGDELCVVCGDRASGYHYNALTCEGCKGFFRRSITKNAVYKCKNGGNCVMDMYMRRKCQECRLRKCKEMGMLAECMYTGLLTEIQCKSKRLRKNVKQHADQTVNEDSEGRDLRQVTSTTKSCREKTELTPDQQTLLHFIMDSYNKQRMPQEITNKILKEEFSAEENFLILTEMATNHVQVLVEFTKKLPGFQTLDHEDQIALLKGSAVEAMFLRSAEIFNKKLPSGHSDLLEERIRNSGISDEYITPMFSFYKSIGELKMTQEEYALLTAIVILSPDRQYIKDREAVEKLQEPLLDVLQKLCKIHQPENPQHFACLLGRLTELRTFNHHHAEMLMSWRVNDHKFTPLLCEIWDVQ
# How it was run: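 Beta-lactamase reporter under UAS control in GeneBLAzer FXR HEK 293T cells (5000/well) measured with LiveBLAzer FRET substrate after 2 h at room temperature. Compound exposure lasted 16 h at 37C.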
# [8] = qHTS assay to identify small molecule that activate the aryl hydrocarbon receptor (AhR) signaling pathway - cell viability counter screen (AID 743086);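 note: HepG2 liver cells carrying the AhR DRE luciferase reporter; series mostly up to about 70 µM; nearly all actives have a fitted effect of over 45% in size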
# How it was run: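 HepG2-AhR-luc (HG2L7.5c1) cells, 4000/well, treated 24 h at 37 C with compound; viability measured as CellTiter-Fluor fluorescence after 30 min in the same wells as the luciferase read.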
# [9] = molecular target: Peroxisome proliferator-activated receptor gamma (Homo sapiens) (UniProt P37231); assay: qHTS assay to identify small molecule agonists of the peroxisome proliferator-activated receptor gamma (PPARg) signaling pathway (AID 743094; active = well fitted activation curve with a large enough effect in the signal ratio in the repeat runs, not every such curve was filed as active; the % refers to the signal ratio)
# How it was run: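 Beta-lactamase FRET fluorescence was the read-out after a 1 h room-temperature substrate step, following 17 h compound treatment at 37C of HEK293H cells expressing a UAS-driven bla reporter responsive to PPARg.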
# [10] = qHTS assay to identify small molecule antagonists of the peroxisome proliferator-activated receptor gamma (PPARg) signaling pathway - cell viability counter screen (AID 743194); note: nearly all actives have a fitted effect of over 55% in size
# How it was run: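 Cytotoxicity counter screen in PPARg-bla HEK293H cells, same wells as reporter assay. Compounds plus 50 nM rosiglitazone (final) for 17 h at 37 C, then viability read by CellTiter-Glo luminescence.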
# [11] = molecular target: Peroxisome proliferator-activated receptor delta (Homo sapiens) (UniProt Q03181); assay: qHTS assay to identify small molecule agonists of the peroxisome proliferator-activated receptor delta (PPARd) signaling pathway (AID 743212; calls by dose curve)
# How it was run: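 Quantitative high-throughput agonist screen in a HEK293H beta-lactamase reporter line under UAS control. Compounds in DMSO, at 37 C. Fluorescence read after 2 h with FRET substrate at room temperature.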
# [12] = qHTS assay to identify small molecule antagonists of the peroxisome proliferator-activated receptor delta (PPARd) signaling pathway - cell viability counter screen (AID 743213); note: nearly all actives have a fitted effect of over 50% in size; note: potency is the fitted concentration of half-maximal effect
# How it was run: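 In this counter screen, HEK293H cells carrying a UAS-beta-lactamase reporter are co-treated with test compounds and 300 nM L165041 (final) for 17 h at 37 C; cell viability is quantified by CellTiter-Glo luminescence.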
# [13] = molecular target: Bile acid receptor (Homo sapiens) (UniProt Q96RI1); assay: qHTS assay to identify small molecule antagonists of the farnesoid-X-receptor (FXR) signaling pathway (AID 743217; active = well fitted inhibition curve with a large enough effect in the signal ratio in the repeat runs, not every such curve was filed as active; the % refers to the signal ratio)
# How it was run: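 HEK 293T FXR-UAS-bla, 5000 cells/well; compound + CDCA 50 uM final; 16 h, 37 °C; B/G FRET substrate 2 h RT; fluorescence.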
# [14] = qHTS assay to identify small molecule agonists of the farnesoid-X-receptor (FXR) signaling pathway - cell viability counter screen (AID 743218); note: nearly all actives have a fitted effect of over 45% in size
# How it was run: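 HEK 293T FXR-bla cells; 5 h pre-incubation, 16 h compound exposure at 37 C; LiveBLAzer substrate 2 h RT, then CellTiter-Glo 30 min RT, luminescence.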
# [15] = qHTS assay to identify small molecule antagonists of the farnesoid-X-receptor (FXR) signaling pathway - cell viability counter screen (AID 743221; active = well fitted cell-killing curve with a large enough effect in the repeat runs, not every such curve was filed as active; note: nearly all actives have a fitted effect of over 50% in size)
# How it was run: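 Cytotoxicity counter screen run in the FXR-bla reporter wells: HEK 293T cells exposed to compound with 50 uM (final) chenodeoxycholic acid for 16 h, 37 C, then viability measured by CellTiter-Glo luminescence after 30 min, room temperature.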
# [16] = molecular target: Vitamin D3 receptor (Homo sapiens) (UniProt P11473); assay: qHTS assay to identify small molecule agonists of the vitamin D receptor (VDR) signaling pathway (AID 743222; calls by dose curve)
# Chain of Vitamin D3 receptor (Homo sapiens) (P11473 whole entry, looked up): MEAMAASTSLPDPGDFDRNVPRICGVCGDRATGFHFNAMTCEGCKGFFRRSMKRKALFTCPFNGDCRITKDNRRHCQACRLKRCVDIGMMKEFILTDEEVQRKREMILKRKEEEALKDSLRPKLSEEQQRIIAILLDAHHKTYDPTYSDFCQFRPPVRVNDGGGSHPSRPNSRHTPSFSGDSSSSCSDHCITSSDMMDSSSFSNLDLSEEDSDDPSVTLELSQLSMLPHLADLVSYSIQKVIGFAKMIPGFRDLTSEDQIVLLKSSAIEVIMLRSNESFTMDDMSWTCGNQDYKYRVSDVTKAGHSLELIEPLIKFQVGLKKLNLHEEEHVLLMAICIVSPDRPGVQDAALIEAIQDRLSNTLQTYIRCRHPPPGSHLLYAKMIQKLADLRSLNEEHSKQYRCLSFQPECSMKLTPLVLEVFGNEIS
# How it was run: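 VDR-bla cells, 2,000/well; 4 h preincubation 37C; cpd (DMSO) 16 h; LiveBLAzer B/G substrate 2 h RT; fluorescence intensity read.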
# [17] = molecular target: Vitamin D3 receptor (Homo sapiens) (UniProt P11473); assay: qHTS assay to identify small molecule antagonists of the vitamin D receptor (VDR) signaling pathway (AID 743223; active = well fitted inhibition curve with a large enough effect in the signal ratio in the repeat runs, not every such curve was filed as active; the % refers to the signal ratio)
# How it was run: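 Antagonist mode: compound added to VDR-bla cells alongside agonist 1alpha,25-dihydroxyvitamin D3 (3 nM final), incubation 16 h at 37C. Read-out is LiveBLAzer FRET fluorescence, 2 h at room temperature.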
# [18] = qHTS assay to identify aromatase inhibitors - cell viability counter screen (AID 743084);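 note: cells stimulated with testosterone during compound exposure; nearly all actives have a fitted effect of over 55% in size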; note: potency is the fitted concentration of half-maximal effect
# [19] = molecular target: Aryl hydrocarbon receptor (Homo sapiens) (UniProt P35869); assay: qHTS assay to identify small molecule that activate the aryl hydrocarbon receptor (AhR) signaling pathway (AID 743085);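 note: HG2L7.5c1 human HepG2 liver cells with stably integrated DRE-driven firefly reporter; series mostly up to about 70 µM; nearly all actives have a fitted effect of over 15% in size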
# Chain of Aryl hydrocarbon receptor (Homo sapiens) (P35869 whole entry, looked up): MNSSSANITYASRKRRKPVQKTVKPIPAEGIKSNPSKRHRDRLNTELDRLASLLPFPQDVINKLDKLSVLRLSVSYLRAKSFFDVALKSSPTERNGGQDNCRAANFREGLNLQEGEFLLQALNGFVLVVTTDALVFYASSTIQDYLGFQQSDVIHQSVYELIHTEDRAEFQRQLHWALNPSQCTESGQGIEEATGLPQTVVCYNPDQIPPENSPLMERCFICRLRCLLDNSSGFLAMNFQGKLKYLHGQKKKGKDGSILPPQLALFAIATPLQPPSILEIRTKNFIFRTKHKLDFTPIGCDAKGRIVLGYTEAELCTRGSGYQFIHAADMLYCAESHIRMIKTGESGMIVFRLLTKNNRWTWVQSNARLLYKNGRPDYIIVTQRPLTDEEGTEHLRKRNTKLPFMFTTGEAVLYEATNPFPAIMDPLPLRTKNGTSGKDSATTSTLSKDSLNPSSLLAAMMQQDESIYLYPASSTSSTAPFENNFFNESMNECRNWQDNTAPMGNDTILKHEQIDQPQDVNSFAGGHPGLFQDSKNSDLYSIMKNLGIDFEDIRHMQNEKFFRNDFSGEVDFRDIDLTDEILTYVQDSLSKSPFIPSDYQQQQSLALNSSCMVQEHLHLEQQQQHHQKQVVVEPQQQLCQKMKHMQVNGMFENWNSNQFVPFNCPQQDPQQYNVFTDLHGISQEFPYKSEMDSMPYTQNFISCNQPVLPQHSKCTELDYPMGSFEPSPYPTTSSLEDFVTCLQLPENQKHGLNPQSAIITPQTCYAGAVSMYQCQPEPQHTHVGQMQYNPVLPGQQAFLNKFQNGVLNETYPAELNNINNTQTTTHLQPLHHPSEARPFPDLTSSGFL
# How it was run: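 Luminescence (ONE-Glo) from a dioxin-responsive-element luciferase reporter in HG2L7.5c1 HepG2 cells after 24 hr compound exposure at 37C; viability measured by CellTiter-Fluor fluorescence beforehand.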
# [20] = qHTS assay for small molecule agonists of the antioxidant response element (ARE) signaling pathway (AID 743202; active = well fitted activation curve with a large enough effect in the signal ratio in the repeat runs, not every such curve was filed as active; the % refers to the signal ratio; note: potency is the fitted concentration of half-maximal effect)
# How it was run: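 Agonist mode reporter screen: HepG2 cells with ARE-controlled beta-lactamase are incubated with test compounds for 16 h at 37 C, and beta-lactamase activity is measured as fluorescence of cleaved B/G FRET substrate.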
Compound,Potency [1],Potency [2],outcome [3],Potency [4],Potency [5],outcome [6],outcome [7],outcome [8],Potency [9],Potency [10],outcome [11],Potency [12],outcome [13],Potency [14],outcome [15],outcome [16],outcome [17],Potency [18],Potency [19],Potency [20]
Cc1nc(N)nc(N)c1-c1ccc(Cl)c(Cl)c1,1.88 µM (active),0.668 µM (active),inactive,inactive,inactive,inactive,inactive,,,,,,,,,,,,,
CC(C)C(=O)OCC(C)(C)C(O)C(C)C (centres undefined),inactive,inactive,inactive,inactive,,,inactive,inactive,inactive,inactive,inactive,inactive,inactive,inactive,inactive,inactive,inactive,,,
CCN(CCCc1ccccc1)CCCc1ccccc1,,inactive,inactive,inactive,inactive,inactive,inactive,inactive,,,inactive,,inactive,inactive,inactive,,,inactive,,
CCCS(=O)c1ccc2nc(NC(=O)OC)[nH]c2c1 (centres undefined),,inactive,inactive,inactive,inactive,,inactive,,,inactive,inactive,inactive,,inactive,inactive,inactive,,,,
O=C(C(Cl)Cl)N1CCOC12CCCCC2,,inactive,inactive,,inactive,,inactive,inactive,inactive,inactive,inactive,inactive,inactive,inactive,inactive,inactive,inactive,,inactive,
CCCCCCOc1ccc(N)cc1,inactive,,,inactive,inactive,,inactive,inactive,inactive,inactive,,inactive,,,inactive,inactive,inactive,,,
CC(=O)O[C@H]1CC[C@@]2(C)C(=CC[C@@H]3[C@@H]2CC[C@]2(C)C(C(C)=O)=CC[C@@H]32)C1,inactive,inactive,inactive,inactive,inactive,,,,,inactive,,inactive,,inactive,inactive,inactive,inactive,,,23.7 µM (active)
COC(=O)N[C@H](C(=O)N[C@@H](Cc1ccccc1)[C@@H](O)CN(Cc1ccc(-c2ccccn2)cc1)NC(=O)[C@@H](NC(=O)OC)C(C)(C)C)C(C)(C)C,inactive,inactive,inactive,inactive,inactive,inactive,,,,inactive,,inactive,,inactive,inactive,inactive,inactive,,inactive,
CCN(CC)CCOc1ccc(Cc2ccccc2)cc1,inactive,inactive,inactive,inactive,,inactive,,,,inactive,inactive,,,,,,,inactive,,
CCCC1CCC(=O)O1 (centres undefined),inactive,inactive,inactive,inactive,inactive,inactive,,inactive,inactive,inactive,inactive,inactive,,inactive,,,inactive,,inactive,inactive
CC(Oc1c(Cl)cccc1Cl)C1=NCCN1 (centres undefined),inactive,inactive,inactive,,inactive,inactive,,,,inactive,inactive,inactive,,inactive,inactive,inactive,inactive,,,
CCOC(=O)c1cc(=O)c2c(OCC(COc3cccc4oc(C(=O)OCC)cc(=O)c34)OC(=O)[C@@H](N)CCCCN)cccc2o1,inactive,inactive,inactive,inactive,inactive,,inactive,,,inactive,,inactive,inactive,inactive,inactive,inactive,inactive,,,inactive
NC(=O)NS(=O)(=O)c1ccc(Cl)cc1,inactive,inactive,inactive,,,inactive,inactive,,,inactive,inactive,,inactive,inactive,inactive,inactive,inactive,,,inactive
CCCOc1ccc2c(c1)CC[C@@H]1[C@@H]2CC[C@]2(C)C(OC)CC[C@@H]12 (some centres undefined),,inactive,inactive,inactive,,inactive,,,,inactive,inactive,inactive,,inactive,inactive,inactive,,,,
CCC/C=C/CO,,inactive,inactive,inactive,inactive,,inactive,inactive,inactive,inactive,inactive,,,inactive,inactive,,,,inactive,inactive
CCCC(CCC)(C(=O)OCC)C(=O)OCC,,inactive,,inactive,,,inactive,,,inactive,,inactive,inactive,inactive,,,,,,inactive

Compound,Potency [1],Potency [2],outcome [3],Potency [4],Potency [5],outcome [6],outcome [7],outcome [8],Potency [9],Potency [10],outcome [11],Potency [12],outcome [13],Potency [14],outcome [15],outcome [16],outcome [17],Potency [18],Potency [19],Potency [20]
Nc1ccc2ccccc2c1S(=O)(=O)O,,inactive,inactive,inactive,inactive,inactive,,,,inactive,,inactive,,inactive,,,inactive,,,12.4 µM (active)
c1ccc(CN(CC2=NCCN2)c2ccccc2)cc1,,inactive,inactive,inactive,,,,,inactive,inactive,,,,inactive,,inactive,,inactive,,
O=C(CCCl)NCc1ccccc1,inactive,inactive,inactive,inactive,inactive,inactive,,,,inactive,inactive,inactive,,,inactive,,,,,inactive
CN1CCN(N)CC1,inactive,inactive,inactive,inactive,inactive,inactive,inactive,,,inactive,,,inactive,inactive,,,,,,inactive
CC1=NN(c2cc(Cl)c(S(=O)(=O)O)cc2Cl)C(=O)C1N=Nc1ccc(S(=O)(=O)O)cc1 (centres undefined),inactive,inactive,inactive,inactive,inactive,,,,inactive,inactive,,,,inactive,,inactive,inactive,,inactive,inactive
Cc1cc(NS(=O)(=O)c2ccc(N)cc2)nc(C)n1,inactive,inactive,inactive,inactive,,inactive,,inactive,inactive,,inactive,inactive,,inactive,inactive,,,,inactive,inactive
COC(=O)/C=C(/C)N,inactive,inactive,inactive,inactive,,inactive,inactive,,,inactive,inactive,,inactive,inactive,inactive,inactive,,,,inactive
Cc1cc2c(s1)Nc1ccccc1N=C2N1CCN(C)CC1,inactive,inactive,inactive,,inactive,inactive,,,inactive,inactive,,inactive,,inactive,inactive,inactive,inactive,23.7 µM (active),,
CCc1cc2cc(OC)c(OC)cc2c(Cc2ccccc2)n1,,inactive,inactive,inactive,,inactive,inactive,,,,inactive,,,inactive,,inactive,,,,inactive
CN(C)CC[C@@H](c1ccc(Cl)cc1)c1ccccn1,,inactive,inactive,inactive,inactive,,,inactive,,inactive,,inactive,,inactive,inactive,,,,inactive,inactive
O=C(O)[C@@H](O)[C@H](O)[C@H](O)[C@@H](O)C(=O)O,,inactive,,inactive,,inactive,,inactive,,,,inactive,,inactive,inactive,,,inactive,,
Cc1c[nH]c(=S)[nH]c1=O,inactive,inactive,inactive,,,,,inactive,inactive,inactive,,55.1 µM (active),,inactive,inactive,,inactive,,inactive,inactive
CCOc1ccc(NS(=O)(=O)c2ccc(N)cc2)nn1,,inactive,,inactive,inactive,inactive,,inactive,,inactive,inactive,inactive,,inactive,inactive,,,,,inactive
Cc1cn([C@@H]2O[C@H](CO)[C@@H](O)[C@@H]2F)c(=O)[nH]c1=O,,inactive,inactive,inactive,inactive,inactive,,,,inactive,inactive,inactive,,,inactive,inactive,inactive,,,inactive
O=Cc1ccc(O)c(O)c1O,inactive,inactive,,,,,inactive,,,,,,inactive,inactive,inactive,,,,,

# — PubChem BioAssay (Tox21)
